Only some compounds are listed: those with a hit (about 11% of all), similar ones and a draw of the others.
HCV inh: HCV inhibition; Potency, µM (series often up to 41.8 µM), for inactives: at the highest dose activity change, negative = inhibition, usual class: inhibitors; 340,000 compounds, 3.4% hits; Huh7.5.1 HCVcc-Cre infection, luciferase reporter, 44 h; AID 651820
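After 44 h co-culture of compound, cells and HCVcc-Cre (~0.5 moi), substrate is added for 15 min at room temperature and luciferase measured over 15 sec. Cells were seeded at 1,000/well and pre-cultured 4 h.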
Pf growth 48h: P. falciparum growth inhibition at 48 hours (one generation). P. falciparum luciferase growth in erythrocytes, 48 h. 310,000 compounds, 5.9% hits. Potency, µM (doses to about 28.7 µM), for the others: top-dose activity change, negative = inhibition, most hits filed as inhibitors
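Parasite viability was followed by luminescence of a genomically integrated firefly luciferase. Cultures held 0.1% parasitemia at 2% hematocrit (final), incubated under 5% CO2 at 37 C.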
Pf growth 96h: P. falciparum growth inhibition at 96 hours; P. falciparum luciferase reporter growth, 96 h; Potency, µM (doses to about 28.7 µM), inactives show at the highest dose activity change, negative = inhibition, hits mostly inhibitors; 320,000 compounds, 6.9% hits
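Readout is luminescence from an integrated firefly luciferase in P. falciparum. Red cells, 2% hematocrit and 0.05% parasitemia final, were cultured with compound through two parasite generations (96 hours) at 37 C, 5% CO2.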
AMA1 RON2 block: AMA1-RON2 (P. falciparum) interaction inhibition; AlphaScreen AMA1-biotinylated RON2 peptide binding; Potency, µM (highest dose often 58.2 µM), without a hit: top-dose activity change, negative = inhibition, usual class: inhibitors; 360,000 compounds, 0.2% hits;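 further: 0% = vehicle wells and -100% = peptide control; nearly all actives have a fitted effect of over 45% in size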
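AMA1 (3D7) with his tag at 25 nM final met compounds first, then biotinylated RON2 peptide at 25 nM; detection used donor plus acceptor beads, 10 µg/mL apiece, read by AlphaScreen after 30 min at room temperature.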
* hit, by the source's call; i = inactive; ? = inconclusive; · = no result shown; [ ] = remark or other dose. The call rests on the fitted dose curve; in most records, active means well fitted curve in the direction sought with a large enough effect; inconclusive means small, poorly fitted or top-dose-only effect, or another doubt; inactive means no such curve, though single readings can be large; an effect the other way counts as inactive or inconclusive. Unless noted, on the % scale 0 is the no-effect control and ±100 the full control effect; potency means the concentration at half of the fitted maximal effect.

SMILES	HCV inh	Pf growth 48h	Pf growth 96h	AMA1 RON2 block
Cc1oc(-c2ccccc2)cc1C(=O)NC1CCN(Cc2ccccc2)CC1	?	42%	2%	-18%
CCn1cc(C(=O)NN)c(=O)c2cc(F)c(N3CCCCC3)cc21	-5%	?	-6%	26%
COc1ccc(CCNC(=O)CC2Nc3ccccc3NC2=O)cc1OC (centres undefined)	14%	?	1.5µM*	64%
CCC(=O)NC(c1ccccc1)c1c(O)ccc2ccccc12 (centres undefined)	-6%	9.3µM*	?	-5%
COc1cc(/C=N\NC(=O)CN2CCOCC2)ccc1OCC(=O)Nc1ccc(C)c(C)c1	-18%	?	9.3µM*	8%
Cc1cc(/C=N/NC(N)=S)c(C)n1-c1ccc(Cl)c(Cl)c1	?	13µM*	12µM*	40%
O=C1c2ccccc2C(Nc2ccc(S(=O)(=O)N3CCCCCC3)cc2)N1c1ccccn1 (centres undefined)	-5%	·	-25%	0%
Cc1ccc(NC(=O)c2ccc(NCCN)c([N+](=O)[O-])c2)cc1	-12%	?	?	-6%
CCCCN(CC)C(=O)CSc1nc2n[nH]c(C)c2c(=N)n1-c1cccc(C)c1	11µM*	?	?	47%
O=C(O)COc1ccccc1/C=N/NC(=O)CSc1nnc(-c2ccc(Cl)cc2)n1C1CCCCC1	16%	-12%	?	10%
CC(=O)N1c2ccc(S(=O)(=O)N3CCC(C(=O)NCc4ccc(N(C)C)cc4)CC3)cc2CC1C (centres undefined)	?	-19%	-17%	-9%
CCC(=NCc1ccc(Cl)c(Cl)c1)c1nc(-c2ccco2)oc1O	-28%	?	12µM*	?
CCC(C)NC(=O)c1c(N)n(/N=C/c2cccnc2)c2nc3ccccc3nc12 (centres undefined)	14µM*	?	?	23%
Cc1ccc(C2CC(c3cccs3)=NN2S(=O)(=O)c2ccc(C)cc2)cc1 (centres undefined)	?	?	2.9µM*	-9%
Cc1ccc(/C=C/C(=O)O)cc1S(=O)(=O)Nc1ccc(C(=O)O)cc1	7%	2%	21%	-11%
COc1cccc(NC(=O)CN(C)C(=O)CSc2ccc3c(c2)OCCO3)c1	?	-24%	?	-7%[11.6 µM]
O=C(Cc1ccc(F)cc1)Nc1c2c(nn1-c1cccc(Cl)c1)CS(=O)C2 (centres undefined)	16%	?	30%	13%
C[C@@H]1CN([C@@H](C)CO)S(=O)(=O)c2ccc(Br)cc2O[C@H]1CN(C)C(=O)c1cccc(F)c1	·	·	·	-13%
CN1/C(=C\C=N\NC(=O)c2cccnc2)C(C)(C)c2ccccc21	3%	0.59µM*	?	103%
Cc1cc(C(=O)CSc2nnnn2-c2ccccc2)c(C)n1CC1CCCO1 (centres undefined)	-21%	178%	-2%	-20%
Cc1cc(/C=C(\C#N)C(=O)Nc2ccc(Cl)cc2)c(C)n1-c1ccc(N2CCOCC2)c([N+](=O)[O-])c1	?	12µM*	7.4µM*	0%
Nc1nonc1-n1nnc(C(=O)N/N=C/c2cccc(F)c2)c1-c1ccccc1	-18%	5.2µM*	?	13%
O=C(NCCCn1ccnc1)C(=O)c1c[nH]c2ccccc12	12%	0%	15%	-15%
c1ccc2c(c1)Sc1ccccc1-n1cnnc1-2	7%	?	9.3µM*	11%
Cc1cc(OCC(=O)NCC(c2cccs2)N2CCOCC2)ccc1C(C)C (centres undefined)	?	?	13µM*	-10%
SMILES	HCV inh	Pf growth 48h	Pf growth 96h	AMA1 RON2 block
Cc1ccc2nc3c(c(Nc4ccccc4)c2c1)CCC3	?	?	9.3µM*	-11%
O=S(=O)(c1c(F)cccc1F)N1CCN(C(=S)NCc2ccc3c(c2)OCO3)CC1	-9%	2.1µM*	2.1µM*	-3%
Cc1ccc(NS(=O)(=O)c2c(C)[nH]c(C)c2C(=O)N2CCCC2)cc1Cl	5%	4%	12%	0%
Cc1ccc(C(=O)N(c2ccccc2)C2CC(C)N(C(=O)c3ccco3)c3ccccc32)cc1 (centres undefined)	11µM*	10µM*	·	-5%
O=c1cc(-c2ccc(O)cc2)oc2ccc3ccccc3c12	13µM*	-33%	-4%	-6%
CCCCN1C(=O)C(=O)N(CC(=O)c2cc(C)n(-c3cc(C)on3)c2C)C1=O	20%	10µM*	?	-4%
Cn1c(=O)[nH]c(=O)c2c1nc(N1CCCCCC1)n2CCCSc1nc2ccccc2o1	7%	12µM*	19%	-9%
NC(=O)[C@H]1CC2(CC(c3cccc(NC(=O)COc4ccc(Cl)cc4)c3)=NO2)CN1C(=O)c1ccccc1C(=O)c1ccccc1 (some centres undefined)	?	12µM*	12µM*	0%
CN(C)S(=O)(=O)c1cccc(NC(=O)CSc2cccc3cccnc23)c1	?	12µM*	7.4µM*	0%
C/C(CC(=O)Nc1ccccn1)=N\NC(=O)c1ccccc1O	7.1µM*	10%	33%	35%
COC(=O)c1cccc(NC(=O)NC23CC4CC(CC(C4)C2)C3)c1	?	·	?	-5%
Cc1nnc(N/N=C/c2ccc(Br)cc2)n1N	-15%	81%	15µM*	42%
COc1ccc(N2C(=O)C3C4C=CC(C4)C3C2=O)c(OC)c1 (centres undefined)	9%	7%	·	-4%
CCC(c1nnnn1C1CCCC1)N1CCC(C(N)=O)CC1 (centres undefined)	6%	3%	-17%	-7%
O=c1c2ccccc2sn1-c1cc(S(=O)(=O)N2CCOCC2)ccc1N1CCCC1	-22%	·	?	47%
CCN1CC=C(c2c[nH]c3ccccc23)CC1	10µM*	1µM*	40%	12%
COc1ccc(C(=O)N/C(=C\c2cccc3ccccc23)C(=O)NCCc2c[nH]c3ccccc23)cc1OC	?	2.9µM*	5.9µM*	-16%
C/C=C/c1ccc(OCCCCN(C)Cc2ccccc2)c(OC)c1	11µM*	-15%	i	?
O=C(O)c1cccc(Nc2nc(-c3ccccc3)nc3ccccc23)c1	14%	-3%	?	-5%
O=C(Nc1ccccc1NC(=O)c1ccccc1Cl)c1ccccc1Cl	-11%	?	15µM*	-2%
CN(C)S(=O)(=O)c1cccc(NC(=O)CSc2nc3c(cc2C#N)C(=O)CC(C)(C)C3)c1	5µM*	9.3µM*	?	60%
CN(C)c1nc(OCCNC(=O)COc2ccc(Cl)cc2Cl)nc(N2CCCCC2)n1	?	?	2.6µM*	1%
COc1ccc2ccn(S(=O)(=O)c3ccccc3)c2c1	-6%	-1%	-10%	-3%
Cc1ccc(C(O)c2ncc(-c3ccc(Cl)cc3)[nH]2)cc1 (centres undefined)	·	·	·	-16%
CC(=O)Nc1ccc(Nc2ccc(S(=O)(=O)C(F)(F)F)cc2[N+](=O)[O-])cc1	-25%	15µM*	?	-7%[11.6 µM]
CC(C)NC(=O)C1(C)CSCC(=O)N1CCCN1CCOCC1 (centres undefined)	·	·	·	-2%
Cc1ccc(SC(CC(=O)c2ccc(C)cc2)C(=O)O)cc1 (centres undefined)	2%	·	?	4%
CCC(C)Sc1nc2c(c(=O)[nH]c(=O)n2C)n1Cc1ccc(Cl)cc1 (centres undefined)	-13%	10µM*	·	-8%

Screens deposited in PubChem by National Center for Advancing Translational Sciences (NCATS).
